Assay outcomes (PubChem)
Most compounds without a hit are left out; they make up all but 6.9% or so of the library.
L3MBTL1 inh = qHTS Assay for the Inhibitors of L3MBTL1; 230,000 compounds, 0.66% hits; Lethal(3)malignant brain tumor-like protein 1 (Homo sapiens), Q9Y468; AlphaScreen L3MBTL1–H3K9me1 peptide binding; Potency, µM (series often up to 57.1 µM), for the others: at the highest dose activity, negative = inhibition, actives largely listed as inhibitors; also: % is scaled to controls: 0 for no effect and ±100 for the full control effect; nearly all actives have a fitted effect of over 60% in size
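First, the protein-peptide complex forms for 30 min at room temperature (L3MBTL1 50 nM, biotinylated H3K9me1 peptide 75 nM). Next, compounds are pin-transferred and incubated 30 min. Finally, AlphaScreen beads are added and read after 30 min.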
BAZ2B block = qHTS Assay for Inhibitors of BAZ2B. Bromodomain adjacent to zinc finger domain protein 2B (Homo sapiens), Q9UIF8. AlphaScreen BAZ2B-H3K14Ac peptide displacement. Potency, µM (series often up to 114 µM), for the others: top-dose activity change, negative = inhibition, hits mostly inhibitors. 360,000 compounds, 4.4% hits. AID 504333, 2011; also: % is scaled to controls: 0 for no effect and ±100 for the full control effect; nearly all actives have a fitted effect of over 60% in size
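AlphaScreen displacement of biotin-H3(5-23)K14Ac peptide (50 nM final) from BAZ2B (50 nM final) in PBS pH 7.4, 0.01% Tween-20; complex preformed 30 min RT, then compounds (top 110 uM) 30 min RT, beads 20 min dark.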
JMJD2A Tudor = qHTS Assay for Inhibitors of JMJD2A-Tudor Domain; Potency, µM (doses to about 114 µM), without a hit: at the highest dose activity change, negative = inhibition, most hits filed as inhibitors; Lysine-specific demethylase 4A (Homo sapiens), O75164; AID 504339, 2011; 390,000 compounds, 4.4% hits; AlphaScreen JMJD2A-Tudor / H3K4me3 peptide binding; also: % is scaled to controls: 0 for no effect and ±100 for the full control effect; nearly all actives have a fitted effect of over 50% in size
PLK1 PBD block = qHTS for Inhibitors of PLK1-PDB (polo-like kinase 1 - polo-box domain): Primary Screen; Serine/threonine-protein kinase PLK1 (Homo sapiens), P53350; Plk1 PBD binding of FITC phosphopeptide, fluorescence polarization; Potency, µM, without a hit: max response, negative = inhibition, actives largely listed as inhibitors; 360,000 compounds, 2.8% hits; also: series mostly up to about 57 µM; % is scaled to controls: 0 for no effect and ±100 for the full control effect; nearly all actives have a fitted effect of over 65% in size
HP1b chromo inh = HTS for Inhibitors of HP1-beta Chromodomain Interactions with Methylated Histone Tails; Chromobox protein homolog 1 (Homo sapiens), P83916; AlphaScreen HP1-beta / biotin-H3K9me3 peptide binding; Potency, µM (top dose mostly 114 µM), without a hit: at the top dose activity change, negative = inhibition, hits mostly inhibitors; 390,000 compounds, 0.56% hits; also: nearly all actives have a fitted effect of over 70% in size
Target sequence (P83916 whole entry, looked up): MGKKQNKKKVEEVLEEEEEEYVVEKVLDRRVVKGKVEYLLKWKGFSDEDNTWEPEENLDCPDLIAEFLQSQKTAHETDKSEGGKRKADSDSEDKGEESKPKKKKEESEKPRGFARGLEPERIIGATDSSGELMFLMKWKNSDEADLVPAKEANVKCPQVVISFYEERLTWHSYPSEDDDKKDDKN
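Compound inhibition of the preformed complex between 50 nM HP1-beta and 50 nM biotinylated H3K9me3 peptide was read by AlphaScreen. Buffer was PBS pH 7.4 with 0.01% Tween-20. Incubations ran 30 min at room temperature, with 10 ug/mL donor/acceptor beads.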
VDR inhibitor = Inhibitors of the vitamin D receptor (VDR): qHTS; Vitamin D3 receptor (Homo sapiens), P11473; VDR-SRC2-3 peptide fluorescence polarization, 2 h; Potency, µM, for the others: max response, negative = inhibition, most hits filed as inhibitors; 400,000 compounds, 0.93% hits; also: % is scaled to controls: 0 for no effect and ±100 for the full control effect
Target sequence (P11473 whole entry, looked up): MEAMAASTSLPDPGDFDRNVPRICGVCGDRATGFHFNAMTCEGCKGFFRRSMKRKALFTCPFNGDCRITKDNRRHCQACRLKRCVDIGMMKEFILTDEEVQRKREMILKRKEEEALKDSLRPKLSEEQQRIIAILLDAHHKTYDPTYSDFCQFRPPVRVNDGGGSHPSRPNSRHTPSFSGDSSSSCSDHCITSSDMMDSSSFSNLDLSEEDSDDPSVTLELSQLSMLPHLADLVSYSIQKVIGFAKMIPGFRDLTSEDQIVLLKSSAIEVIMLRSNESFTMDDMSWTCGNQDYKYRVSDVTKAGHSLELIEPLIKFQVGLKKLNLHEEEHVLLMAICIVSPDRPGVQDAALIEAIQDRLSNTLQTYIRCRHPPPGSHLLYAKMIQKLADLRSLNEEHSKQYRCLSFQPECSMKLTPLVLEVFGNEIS
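Signal is fluorescence polarization, reporting how far test compounds block the interaction of VDR with the SRC2-3 coregulator peptide after a 2 h room-temperature incubation.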
* marks the source's active call; other numbers are inactive results; ? = inconclusive; / = no result shown; [ ] = remark or other dose. Calls follow the shape of the dose curve; as a rule, active = well fitted curve in the direction sought with a large enough effect; inconclusive = small, poorly fitted or top-dose-only effect, or another doubt; inactive = no such curve, though single readings can be large; an effect the other way counts as inactive or inconclusive. Potency is read from the fitted curve at half-maximal effect.

SMILES	L3MBTL1 inh	BAZ2B block	JMJD2A Tudor	PLK1 PBD block	HP1b chromo inh	VDR inhibitor
O=[N+]([O-])c1cccc(CN2CCN(c3ncccn3)CC2)c1	-7%	?	2.2µM*	7%	?	-8%
O=C(CSc1nnc(-c2cccs2)o1)NCC1CN(Cc2ccccc2)CCO1 (stereo not drawn)	/	56µM*	-27%	-6%	10%	-3%
O=C(C=Cc1cccs1)c1ccc(Cl)s1	/	/	-14%	-12%	10%	40µM*
CCCn1c(SCC(=O)N(C)CC(=O)Nc2ccc(C)cc2)n[nH]c1=O	0%	10%	4%	3%	51%	6%
O=C(Nc1ccccc1)Nc1cccc2ccccc12	7%	2%	-5%	-1%	13%	4%
Cc1ccc(C(=O)OCCN(C)Cc2ccccc2)cc1	16%	-12%	-8%	0%	36%	10%
CCCn1cnc2cc(NCc3ccccn3)ccc21	-11%	50µM*	56µM*	-2%	1%	-9%
Cc1ccc([N+](=O)[O-])cc1Nc1nc(N2CCCC2)nc(N2CCCC2)n1	-8%[2.29 µM]	6%	?	19µM*	-9%	79µM*
CCOC(=S)N/C(=N\S(=O)(=O)c1ccc(C)cc1)c1ccccc1	1%	7%	-28%	24µM*	?	-13%
CCCC1=Nc2cc(C(=O)NCC(C)c3ccccc3)ccc2Sc2ccccc21 (stereo not drawn)	/	-2%	-1%	/	19%	0%
O=C(COc1ccc(Br)cc1)N/N=C1/SCC(=O)N1Cc1ccco1	-14%	?	16µM*	24µM*	?	?
Cc1cc(-c2n[nH]c(=S)n2Cc2ccco2)nn1C	-2%	-33%	6.3µM*	0%	11%	?
CC(C(=O)Nc1ncn[nH]1)N1C(=O)c2ccccc2C1=O (stereo not drawn)	-3%	5%	-5%	-6%	44%	7%
CCOC(=O)c1[nH]c(=O)[nH]c1CSc1ccccn1	/	-8%	-28%	?	13%	-20%
COc1ccccc1CNCCS(=O)(=O)NCc1ccccc1OC	/	/	-10%	-11%	43%	-8%
CCN(CC)S(=O)(=O)c1ccc(C(=O)Nc2nnc(-c3ccco3)o2)cc1	/	/	-21%	-7%	17%	11%
Nc1ccc2oc(Cc3ccc(Cl)cc3)nc2c1	/	-37%	?	/	-19%	79µM*
Cc1cc(C(=O)N/N=C/c2ccc([N+](=O)[O-])cc2)c2ccccc2n1	-13%	28%	-6%	-7%	40%	-16%
CCOc1ccc(-c2nnc3sc(-c4ccccc4OC)nn23)cc1	/	/	-4%	-2%	11%	1%
CN1CCN(c2ccc(CNS(=O)(=O)Cc3ccc(Cl)cc3)cc2)CC1	4.5µM*	9%	-16%	-10%	34%	-5%
O=C(/C=C/c1ccccc1)c1ccc(O)cc1	/	/	/	/	/	45µM*
CCCN1C(=O)c2cc(C(=O)O)ccc2C1O (stereo not drawn)	-7%	56µM*	89µM*	4%	18%	5%
O=S1(=O)N=C(Oc2ccccc2Cl)c2ccccc21	/	/	112µM*	/	/	/
O=P(O)(CCc1ccccn1)CN1CCOCC1	-2%	-6%	?	-5%	2%	80%
COc1ccc(CNCc2ccncc2)c(OC)c1	33%	27%	-13%	7%	29%	11%
SMILES	L3MBTL1 inh	BAZ2B block	JMJD2A Tudor	PLK1 PBD block	HP1b chromo inh	VDR inhibitor
COc1ccccc1CN1CCCC(C(=O)N2CCCCC2)C1 (stereo not drawn)	13%	45µM*	1.8µM*	6%	71µM*	15%
CCc1nn2cc(C(=O)c3cc(Cl)ccc3O)cnc2c1-c1ccc(F)cc1	-17%	?	50µM*	0%	?	4%
Cc1ccc(Cl)cc1N1CCN(c2nc3ccccc3c3nc(-c4cccnc4)nn23)CC1	/	2%	5%	/	18%	-11%
COc1ccc(N2CCN(Cc3nc(N)nc(N4CCCc5ccccc54)n3)CC2)cc1	-9%	11µM*	50µM*	-24%	?	-12%
COCCNC(=S)NNC(=O)c1cc(C2CC2)nc2ccccc12	/	-10%	-11%	0%	52%	6%
O=[N+]([O-])c1cc(/C=N/O)ccc1Oc1ccccc1Cl	?	-25%	-32%	-3%	-11%	-2%
CCOC1=C2[C@@H](CN(S(=O)(=O)c3ccc(C)cc3)[C@H]2c2cccc3ccccc23)[C@H]2C(=O)N(C3CCCCC3)C(=O)[C@H]2C1	/	/	/	0%	/	/
Cc1ccc(S(=O)(=O)N2CCC(C(=O)NNS(=O)(=O)c3ccc(Cl)cc3)CC2)cc1	-6%	?	-16%	2%	17%	11%
Oc1ccc2ccccc2c1CN1CCCCC1	/	/	-15%	-27%	9%	-11%
NC(=O)C(CC(=O)O)NC(=O)[C@@H]1CCOc2c(I)cc([N+](=O)[O-])cc2C(=O)N[C@@H](CO)C(=O)N[C@@H](Cc2ccc(O)cc2)C(=O)N1 (stereo partly drawn)	?	?	50µM*	-29%	-12%	-12%
CN(C)c1oc(-c2ccccc2Cl)nc1P(=O)(c1ccccc1)c1ccccc1	/	?	56µM*	-7%	-16%	-15%
O=C(CCn1c(=O)c2cccn2c2cccnc21)NCc1ccccc1Cl	/	-11%	1%	/	11%	-3%
Cc1cc(N2C(=O)c3ccccc3C2=O)n[nH]1	/	/	-3%	/	/	/
CC1CCCCN1S(=O)(=O)c1ccc(C(=O)Nc2nnc(C3CC3)o2)cc1 (stereo not drawn)	/	50µM*	-33%	0%	43%	3%
c1ccc(-c2csc3nnc(SCc4ccc5c(c4)OCO5)n23)cc1	12%	-30%	20µM*	21µM*	-5%	79µM*
